Source: PubChem BioAssay (NCI)
Compounds without any hit were thinned out: in the full panel of roughly 79,000, 15% have a hit. The source made the active and inactive calls. No stated cut-off is given here; in the data, active means growth inhibition above about 70%; inactive means the rest.

Experiments:
[1] = NCI Yeast Anticancer Drug Screen. Data for the rad52 strain (AID 147);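 further: 0% = growth of vehicle-treated control cultures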; details: S. cerevisiae rad52 mutant growth inhibition, active compounds read high
Summary of the method: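 Read-out: growth inhibition versus vehicle-treated controls. Cells were a DNA repair-deficient yeast strain treated with compounds.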

[2] = NCI Yeast Anticancer Drug Screen. Data for the rad50EPP+ strain (AID 151);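 further: 0% = growth of vehicle-treated control cultures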; details: S. cerevisiae rad50 mutant strain, active compounds read high
Summary of the method: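 Growth inhibition read against vehicle controls in rad50EPP+ yeast, a strain altered in DNA damage repair, after compound exposure.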

[3] = NCI Yeast Anticancer Drug Screen. Data for the mgt1 strain (AID 153); details: S. cerevisiae mgt1 mutant growth inhibition, active compounds read high
Summary of the method: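 mgt1 yeast grown with test compound; read-out is growth inhibition versus vehicle-treated cultures.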

[4] = NCI Yeast Anticancer Drug Screen. Data for the rad50 strain (AID 155);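 further: 0% = growth of vehicle-only cultures of the same strain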; details: S. cerevisiae rad50 strain growth inhibition, active compounds read high
Summary of the method: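 A DNA repair-deficient yeast mutant serves as the test organism; compound-induced growth inhibition is calculated against vehicle-treated cells.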

[5] = NCI Yeast Anticancer Drug Screen. Data for the mec2-1 strain (AID 157); details: S. cerevisiae mec2-1 strain, active compounds read high
Summary of the method: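 Yeast mec2-1 mutant treated with compound. Readout: growth inhibition vs vehicle controls.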

[6] = NCI Yeast Anticancer Drug Screen. Data for the rad14 strain (AID 159);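 further: 0% = growth of vehicle-treated control cultures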; details: S. cerevisiae rad14 strain growth inhibition, active compounds read high
Summary of the method: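 Vehicle-treated cultures served as the baseline for growth inhibition of a DNA repair-mutant yeast strain exposed to each compound.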

[7] = NCI Yeast Anticancer Drug Screen. Data for the sgs1 mgt1 strain (AID 161);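 further: 0% = growth of cultures given vehicle only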; details: S. cerevisiae sgs1 mgt1 strain, active compounds read high
Summary of the method: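 Inhibition of yeast growth, normalised to vehicle-treated controls, is reported for a strain bearing genetic alterations in DNA damage repair.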

[8] = NCI Yeast Anticancer Drug Screen. Data for the CLN2oe strain (AID 163);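 further: 0% = growth of vehicle-only control cultures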; details: S. cerevisiae CLN2oe strain, active compounds read high
Summary of the method: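 Read-out: yeast growth inhibition, expressed relative to vehicle-only controls. The strain bears an engineered cell-cycle alteration.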

[9] = NCI Yeast Anticancer Drug Screen. Data for the cln2 rad14 strain (AID 165);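 further: 0% = growth equal to vehicle treated cultures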; details: S. cerevisiae cln2 rad14 strain, active compounds read high
Summary of the method: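 cln2 rad14 yeast strain; compound exposure; growth inhibition read vs vehicle controls.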

[10] = NCI Yeast Anticancer Drug Screen. Data for the bub3 strain (AID 167); details: S. cerevisiae bub3 mutant strain, active compounds read high
Summary of the method: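 Inhibition values come from growth of compound-treated mutant yeast normalised to vehicle-treated controls.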

[11] = NCI Yeast Anticancer Drug Screen. Data for the wt2 strain (AID 169);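 further: 0% = growth of vehicle-treated yeast cultures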; details: S. cerevisiae wt2 strain growth inhibition, active compounds read high
Summary of the method: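 Read-out: growth inhibition versus vehicle-treated control cultures after compound exposure of the yeast strain.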

[12] = NCI Yeast Anticancer Drug Screen. Data for the mlh1 strain (AID 171);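 further: 0% = growth of vehicle-treated control cultures of the same strain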; details: S. cerevisiae mlh1 strain growth inhibition, active compounds read high
Summary of the method: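 Read-out: growth inhibition versus vehicle controls. Strain: engineered yeast with a defined DNA repair or cell cycle defect, compound-treated.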

[13] = NCI Yeast Anticancer Drug Screen. Data for the sgs1 strain (AID 173);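 further: 0% = growth of vehicle-only control cultures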; details: S. cerevisiae sgs1 mutant, active compounds read high
Summary of the method: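 Read-out: yeast growth inhibition relative to vehicle controls, following compound exposure of a strain with a defined DNA repair/cell cycle alteration.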

[14] = NCI Yeast Anticancer Drug Screen. Data for the mlh1 rad18 strain (AID 175); details: S. cerevisiae mlh1 rad18 strain growth inhibition, active compounds read high
Summary of the method: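 Yeast w/ defined DNA-repair lesions; compound exposure; growth vs vehicle controls → % inhibition.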

[15] = NCI Yeast Anticancer Drug Screen. Data for the rad18 strain (AID 177); details: S. cerevisiae rad18 mutant growth inhibition, active compounds read high
Summary of the method: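 Readout: growth inhibition vs vehicle controls. Cells: genetically altered yeast strain, DNA repair defect.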

[16] = NCI Yeast Anticancer Drug Screen. Data for the wt1 strain (AID 149);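 further: 0% = growth of vehicle-treated wt1 cultures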; details: S. cerevisiae wt1 strain (SPY 50644) growth inhibition, active compounds read high
Summary of the method: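 Vehicle-normalised growth inhibition; strain wt1; compound exposure.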

[17] = at 5.0 µM (retest, dose inferred, filed as 0.5)
[18] = at 50.0 µM (retest, dose inferred, filed as 5.0)

Measured: growth inhibition

COc1cc2oc3ccccc3c(=O)c2cc1CSc1ccccc1N
inactive: [1]; at 1.2 µM -1% | [1]; at 3.7 µM 1% | [1]; at 11.0 µM 1% | [1]; at 33.0 µM 8% | [1]; at 100.0 µM 8% | [2]; at 1.2 µM -5% | [2]; at 3.7 µM 1% | [2]; at 11.0 µM 4% | [2]; at 33.0 µM 14% | [2]; at 100.0 µM 16% | [3]; at 1.2 µM 1% | [3]; at 3.7 µM 0% | [3]; at 11.0 µM -2% | [3]; at 33.0 µM -2% | [3]; at 100.0 µM 6% | [4]; at 1.2 µM 0% | [4]; at 3.7 µM 0% | [4]; [17] 9% | [4]; at 11.0 µM 1% | [4]; at 33.0 µM 6% | [4]; [18] 26% | [4]; at 50.0 µM 44.9% | [4]; at 100.0 µM 7% | [5]; at 1.2 µM -2% | [5]; at 3.7 µM -1% | [5]; [17] 8% | [5]; at 11.0 µM -1% | [5]; at 33.0 µM 2% | [5]; [18] 8% | [5]; at 50.0 µM -19.2% | [5]; at 100.0 µM 15% | [6]; at 1.2 µM 0% | [6]; at 3.7 µM -6% | [6]; at 11.0 µM -5% | [6]; at 33.0 µM -18% | [6]; at 100.0 µM -16% | [7]; [17] 3% | [7]; [18] 48% | [7]; at 50.0 µM 39.8% | [8]; at 1.2 µM -4% | [8]; at 3.7 µM 3% | [8]; at 11.0 µM -1% | [8]; at 33.0 µM 2% | [8]; at 100.0 µM 3% | [9]; [17] 2% | [9]; [18] 34% | [9]; at 50.0 µM 27.5% | [10]; at 1.2 µM -1% | [10]; at 3.7 µM 2% | [10]; [17] 4% | [10]; at 11.0 µM 35% | [10]; at 33.0 µM 54% | [11]; at 1.2 µM -1% | [11]; at 3.7 µM -2% | [11]; at 11.0 µM -2% | [11]; at 33.0 µM 3% | [11]; at 100.0 µM 7% | [12]; at 1.2 µM -5% | [12]; at 3.7 µM 0% | [12]; at 11.0 µM -1% | [12]; at 33.0 µM 2% | [12]; at 100.0 µM -7% | [13]; at 1.2 µM 1% | [13]; at 3.7 µM 1% | [13]; at 11.0 µM 5% | [13]; at 33.0 µM 15% | [13]; at 100.0 µM 20% | [14]; [17] 15% | [14]; [18] 31% | [14]; at 50.0 µM 39.9% | [15]; at 1.2 µM -14% | [15]; at 3.7 µM -7% | [15]; at 11.0 µM -12% | [15]; at 33.0 µM 8% | [15]; at 100.0 µM 3%
active: [10]; [18] 71% | [10]; at 50.0 µM 72.4% | [10]; at 100.0 µM 74%

CCOP(=O)(OCC)/C(C#N)=C/c1ccc(-c2ccc(F)cc2F)o1
active: [4]; [17] 75% | [4]; [18] 99% | [5]; [18] 99% | [5]; at 50.0 µM 70.8% | [7]; [18] 99% | [9]; [18] 99% | [10]; [18] 99% | [10]; at 50.0 µM 74.8% | [14]; [18] 99%
inactive: [1]; at 1.2 µM 2% | [1]; at 3.7 µM 4% | [1]; at 11.0 µM 4% | [1]; at 33.0 µM 4% | [1]; at 100.0 µM 4% | [16]; at 1.2 µM -2% | [16]; at 3.7 µM -2% | [16]; at 11.0 µM -2% | [16]; at 33.0 µM -4% | [16]; at 100.0 µM -1% | [3]; at 1.2 µM -5% | [3]; at 3.7 µM -4% | [3]; at 11.0 µM 0% | [3]; at 33.0 µM -10% | [3]; at 100.0 µM 0% | [4]; at 1.2 µM 2% | [4]; at 3.7 µM 2% | [4]; at 11.0 µM -9% | [4]; at 33.0 µM 3% | [4]; at 50.0 µM 39.8% | [4]; at 100.0 µM 5% | [5]; at 1.2 µM 2% | [5]; at 3.7 µM -4% | [5]; [17] 19% | [5]; at 11.0 µM -4% | [5]; at 33.0 µM -6% | [5]; at 100.0 µM -1% | [6]; at 1.2 µM -1% | [6]; at 3.7 µM -1% | [6]; at 11.0 µM -2% | [6]; at 33.0 µM -3% | [6]; at 100.0 µM 1% | [7]; [17] 35% | [7]; at 50.0 µM 63.1% | [8]; at 1.2 µM -1% | [8]; at 3.7 µM 1% | [8]; at 11.0 µM -6% | [8]; at 33.0 µM -7% | [8]; at 100.0 µM -1% | [9]; [17] 16% | [9]; at 50.0 µM 60.6% | [10]; at 1.2 µM -7% | [10]; at 3.7 µM -1% | [10]; [17] 26% | [10]; at 11.0 µM 4% | [10]; at 33.0 µM -3% | [10]; at 100.0 µM -2% | [11]; at 1.2 µM -2% | [11]; at 3.7 µM 0% | [11]; at 11.0 µM -1% | [11]; at 33.0 µM 1% | [11]; at 100.0 µM 1% | [12]; at 1.2 µM -1% | [12]; at 3.7 µM -7% | [12]; at 11.0 µM 3% | [12]; at 33.0 µM 0% | [12]; at 100.0 µM -1% | [13]; at 1.2 µM -2% | [13]; at 3.7 µM -4% | [13]; at 11.0 µM -3% | [13]; at 33.0 µM -4% | [13]; at 100.0 µM -1% | [14]; [17] 60% | [14]; at 50.0 µM 41.4% | [15]; at 1.2 µM -3% | [15]; at 3.7 µM -2% | [15]; at 11.0 µM -2% | [15]; at 33.0 µM -19% | [15]; at 100.0 µM 2%
